# IL-1B inflam inh: qHTS for Inhibitors of Inflammasome Signaling: IL-1-beta AlphaLISA Primary Screen; THP-1 LPS/ATP IL-1B secretion, AlphaLISA, 16 h; stronger effect = lower value; activity change, % at 57.5 µM; 4.7% of 360,000 active; in the data active means activity change below about -50%; inconclusive means mostly about -30% to -49%
#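 THP-1 cells pretreated 1 hr with compounds (up to 57.5 uM final), then stimulated with LPS (250 ng/mL final) plus ATP (1.25 mM final); secreted IL-1B measured by AlphaLISA after 16 hr, decreased signal indicating inhibition.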
# TDP1 cell CPT: qHTS for Inhibitors of human tyrosyl-DNA phosphodiesterase 1 (TDP1): qHTS in cells in presence of CPT; chicken DT40 Tdp1-/-;hTDP1 cells + 20 nM CPT, ATP luminescence, 48 h; Potency, µM (top dose mostly 46.2 µM), for inactives: top-dose activity change, negative = growth inhibition, most hits filed as inhibitors; 12% of 420,000 active; further: potency means the concentration at half of the fitted maximal effect; nearly all actives have a fitted effect of over 55% in size
#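 Chicken DT40 Tdp1-/- cells stably complemented with human TDP1 were seeded at 400 cells/well in medium containing 20 nM camptothecin, exposed to pin-transferred compounds, and grown at 37 °C for at least 48 hr. Viability was read as ATP luminescence.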
# ELG1 repair inh: qHTS screen for small molecules that inhibit ELG1-dependent DNA repair in human embryonic kidney (HEK293T) cells expressing luciferase-tagged ELG1; HEK293T ELG1-luciferase reporter, luminescence, 16 h; DNA damage induced by 5-fluorouridine; Potency, µM (top dose mostly 46.1 µM), without a hit: at the highest dose activity change, negative = inhibition, usual class: inhibitors; 2.3% of 330,000 active; further: potency means the concentration at half of the fitted maximal effect; nearly all actives have a fitted effect of over 55% in size
#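 Quantitative HTS, concentration-response format. 2,000 cells/well co-treated with 5-fluorouridine and compound, 16 hr in 5% CO2 at 37 °C; ONE-Glo luminescence read after 30 min.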
# HT1080 IDH1KD tx: qHTS for induction of synthetic lethality in tumor cells producing 2HG: qHTS for the HT-1080-IDH1KD cell line | HT-1080 IDH1 knockdown viability, ATP luminescence, 48 h | Potency, µM (top dose mostly 46.1 µM), inactives show at the highest dose activity, negative = toxicity, hits mostly cytotoxic | 2% of 360,000 active | AID 686971, 2013;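 further: potency means the concentration at half of the fitted maximal effect; 0% = DMSO wells and -100% = cell-free medium wells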
#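 IDH1KD HT-1080 cells, 750/well, RPMI + 5% FBS; compound pinned after 2 h settling; 48 h, 37 °C; CellTiter-Glo luminescence; % activity normalised to DMSO and no-cell wells; curves fitted, classed by r2 and efficacy.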
# HT1080NT lethal: qHTS for induction of synthetic lethality in tumor cells producing 2HG: qHTS for the HT-1080-NT fibrosarcoma cell line. Potency, µM (series often up to 46.1 µM), inactives show at the highest dose activity, negative = less viability, actives largely listed as cytotoxic. 1.6% of 360,000 active. HT-1080-NT fibrosarcoma viability, CellTiter-Glo ATP luminescence, 48 h;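 further: NT is the 2HG producing partner of a matched IDH1 knockdown line; potency means the concentration at half of the fitted maximal effect; 0% = DMSO-treated cells and -100% = media-only wells without cells; nearly all actives have a fitted effect of over 55% in size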
#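 Fibrosarcoma NT cells, 750 per well in 5% FBS RPMI, were exposed to compound for 48 hours. Viability: CellTiter-Glo luminescence.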
# TDP1 cell noCPT: qHTS for Inhibitors of human tyrosyl-DNA phosphodiesterase 1 (TDP1): qHTS in cells in absence of CPT; AID 686978, 2013; Potency, µM (series often up to 46.2 µM), for the others: at the top dose activity change, negative = growth inhibition, most hits filed as inhibitors; 15% of 420,000 active; DT40 Tdp1-/- hTDP1 cells, no CPT, ATP luminescence, 48 h; further: potency means the concentration at half of the fitted maximal effect; nearly all actives have a fitted effect of over 55% in size
#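 Growth kinetics read by CellTiter-Glo luminescence after ≥48 hr at 37 °C. Cells: DT40 Tdp1-/- stably carrying human TDP1, 400 per well, compound exposure in the absence of CPT (DMSO vehicle).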
# * hit, by the source's call; i = inactive; u = inconclusive; x = no result given; [ ] = dose if it differs, or a comment. Only some compounds are listed: those with a hit (about 19% of all), similar ones and a draw of the others. Unless noted, the call rests on the fitted dose curve; in most records, active means well fitted curve in the direction sought with a large enough effect; inconclusive means small, poorly fitted or top-dose-only effect, or another doubt; inactive means no such curve, though single readings can be large; an effect the other way counts as inactive or inconclusive. Unless noted, on the % scale 0 is the no-effect control and ±100 the full control effect.
SMILES,IL-1B inflam inh,TDP1 cell CPT,ELG1 repair inh,HT1080 IDH1KD tx,HT1080NT lethal,TDP1 cell noCPT
Cc1ccc(NC(=O)c2cnn(-c3ccccc3)c2C)cc1C,u,u,u,-18%,-1%,u
O=C1CC/C=C\C[C@@H](CC(=O)N(CCO)Cc2ccccc2)C(=O)NC[C@@H](c2ccccc2)O1,5,-2%,u,11%,19%,-26%
Cn1nc(C(C)(C)C)cc1C(=O)N1CCCC(c2cc(C(=O)NCc3ccccc3)no2)C1 (configuration not stated),-8,21µM*,x,4%,12%,15µM*
COc1cc(CNc2ncnc3c2ncn3[C@H]2CN(Cc3ccc(-c4ccccc4)cc3)C[C@@H](CO)O2)cc(OC)c1OC,0,8.2µM*,x,u,u,12µM*
COC(=O)c1ccc(OCC(O)CNCC(c2ccc(OC)cc2)N(C)C)c(OC)c1 (configuration not stated),-11,-27%,u,11%,-4%,-13%
COC(=O)c1ccc2c(=O)n(CCCCCC(=O)NCc3ccccc3)c(=O)[nH]c2c1,36,-18%,u,2%,4%,-18%
CN1C(=O)NC(=O)C1c1ccccc1 (configuration not stated),-8,3%,x,-10%,3%,-21%
COc1cc2c(cc1OC)C(c1ccccc1OC(C)C)CC(=O)N2 (configuration not stated),60,u,0%,24%,6%,15µM*
O=C(CNC(=O)c1ccc(Br)o1)NNC(=O)c1ccc(Br)cc1,9,-2%,u,8%,11%[9.24 µM],7%
O=C(NCc1cccnc1)C1CCC(c2ccc(Cl)cc2)CC1 (configuration not stated),-24,u,9.2µM*,-16%,u,16µM*
O=[N+]([O-])c1cccc2c(N3CCOCC3)ccnc12,0,u,u,-14%,u,15µM*
CCc1cc(-c2n[nH]c(C)c2Oc2ccc(C(C)C)cc2)c(O)cc1O,-20,u,4%,u,-11%,-24%
O=C(/C=C/c1ccccc1)NC(=S)Nc1ccccc1C(=O)NC1CCCCC1,-9,u,5%,-11%,-2%,u
Fc1ccccc1Cc1noc(CN2CCN(C/C=C/c3ccccc3)CC2)n1,-13,18µM*,u,-3%,20%,18µM*
Cc1cc(Cl)nc2nc(Cl)ccc12,x,u,x,x,x,5.6µM*
CS(=O)(=O)N1CCC(C(=O)Nc2cccc(Cl)c2Cl)CC1,-13,-1%,-6%,9%,4%,-13%
CCCn1c(=N)c(C(=O)NCC2CCCO2)cc2c(=O)n3cccc(C)c3nc21 (configuration not stated),u,u,-3%,-3%,u,u
Cc1cccc[n+]1CC(=O)N1c2ccccc2Sc2ccccc21,-3,u,-12%,2%,5%,u
CCC[C@@H]1C=C(C(=O)OCC)[C@H](c2ccccc2)N1S(=O)(=O)c1ccc(C)cc1,4,5.2µM*,x,-23%,-10%,5.2µM*
CCCCC(O)(CCN1CCOCC1)c1ccc(Cl)cc1 (configuration not stated),4,u,12%,-5%,-3%,u
O=C(O)c1c(C(=O)O)c2ccccc2[nH]c1=O,x,-18%[9.04 µM],x,x,x,-9%[9.04 µM]
CCN(c1ccccc1)S(=O)(=O)c1ccc(F)c(C(=O)Nc2ccc(C)cc2)c1,x,9.2µM*,x,x,x,12µM*
COc1ccc2[nH]cc(CCNc3ccnc(-c4ccccc4C)n3)c2c1,x,21µM*,x,x,x,u
CCCCN(CCCC)S(=O)(=O)c1c(C)[nH]c(=O)[nH]c1=O,16,11%,9%,0%,13%,1%
O=C(CCl)Nc1cn(-c2ccccc2)nc1-c1ccc(F)cc1,-107*,4.6µM*,5%,4.6µM*,8.2µM*,3.7µM*
